# Compounds without any hit were thinned out: in the full panel of roughly 83,000, 20% have a hit.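 96-well plates, one dose, 48 hours. Percent growth reported; active if below 10.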 Unmarked numbers belong to inactive results. Active and inactive are the calls of the source.
# Assays:
# Assay in all cases: NCI-60 one-dose screen, 48 h (100 = growth as untreated, 0 = no growth, -100 = all killed)
# Conditions in all cases: 10 µM unless noted
# NCI-H226 lung = system: NCI-H226 lung
# NCI-H322M lung = system: NCI-H322M lung
# HOP-62 NSCLC = system: HOP-62 NSCLC
# HOP-92 NSCLC = system: HOP-92 NSCLC
# NCI-H522 lung = system: NCI-H522 lung
# A549/ATCC NSCLC = system: A549/ATCC NSCLC
# 786-0 renal = system: 786-0 renal
# COLO 205 colon = system: COLO 205 colon
# NCI-H460 lung = system: NCI-H460 lung
Compound,growth (NCI-H226 lung),growth (NCI-H322M lung),growth (HOP-62 NSCLC),growth (HOP-92 NSCLC),growth (NCI-H522 lung),growth (A549/ATCC NSCLC),growth (786-0 renal),growth (COLO 205 colon),growth (NCI-H460 lung)
COc1ccc(C(=O)/C=C/c2cc3c(cc2Br)OCO3)cc1S(N)(=O)=O,13.5%,6.66% (active),-38.4% (active),15.4%,-46.3% (active),0.453% (active),-40.4% (active),-69% (active),–
COc1ccc(NC(=O)Nc2ccc(OCc3ccc(F)cc3)cc2)cc1,12.4%,–,–,21.3%,65.1%,58.9%,29.3%,97.7%,46%
COc1ccc(/C=C/c2n(Cc3ccc4ccccc4c3)c3ccccc3[n+]2Cc2ccc3ccccc3c2)cc1,-45% (active),-96.2% (active),-76.4% (active),–,-91% (active),-88.5% (active),-85.7% (active),-86.8% (active),-85.6% (active)
CCOc1ccc(-c2c(C#N)c(-c3ccc(Cl)cc3)nc3n[nH]c(-c4ccc(Cl)cc4)c23)cc1OC,–,77.1%,68.7%,36.7%,64.9%,55.4%,65.3%,29%,42.3%
COC(=O)/C=C/c1cccc2c1C(=O)NC(C)(c1cc3ccccc3oc1=O)N2 (configuration not stated),63.1%,–,72.4%,–,62%,67.9%,58.9%,63.1%,44.5%
COc1ccc(/C=C/c2nc3ccccc3nc2Nc2cccc(C)c2)cc1,93.1%,105%,92.7%,–,83%,106%,97.4%,105%,101%
Cc1ccc(C(=O)C(c2c[nH]c3ccccc23)c2c[nH]c3ccccc23)cc1,38.9%,81.8%,89.9%,–,-1.59% (active),49%,32%,-45.7% (active),-6.44% (active)
Cn1cc(-c2nc(N)nnc2-c2c[nH]c3ccc(Br)cc23)c2cc(Br)cnc21,–,37.8%,17.8%,-6.93% (active),-47.4% (active),12.5%,-10.9% (active),-85.3% (active),-25% (active)
C#CCOc1ccc(/C=N/Nc2nc(-c3cc4cc(Br)ccc4oc3=O)cs2)cc1OC,29.8%,77.8%,51.7%,45.5%,34.3%,49.5%,50.8%,88.1%,–
CCOC(=O)C1=C(N)N(c2ccccc2)C2=C(C(=O)CC(C)(C)C2)C1c1ccc([N+](=O)[O-])cc1 (configuration not stated),–,97.9%,99%,106%,79.2%,91.5%,93.7%,101%,–

# Source: PubChem BioAssay (NCI)
